Test results taken from PubChem BioAssay (NCI).
About 83,000 compounds went through this panel and 20% of them were active in at least one assay; those are over-represented in the sample as a whole.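 The test compound was applied at a single concentration to cells in 96-well plates for 48 hours, and percent growth was recorded.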 A number with no mark means an inactive call. Activity calls are given as the source filed them. The calls were made as follows: active = growth percent below 10; inactive = the rest.

Experiments:
Assay in all cases: NCI-60 one-dose screen, 48 h (100 = growth as untreated, 0 = no growth, -100 = all killed)
Conditions in all cases: 10 µM unless noted
[1] = test system: DU-145 prostate
[2] = test system: K-562 leukemia
[3] = test system: MALME-3M melanoma
[4] = test system: MDA-MB-231 breast
[5] = test system: RXF 393 renal
[6] = test system: SF-268 CNS
[7] = test system: SF-295 CNS
[8] = test system: SF-539 CNS
[9] = test system: UACC-257 melanoma
[10] = test system: M14 melanoma
[11] = test system: HCT-15 colon
[12] = test system: HT29 colon
[13] = test system: SNB-75 CNS
[14] = test system: SNB-19 CNS
[15] = test system: U251 CNS
[16] = test system: PC-3 prostate
[17] = test system: SK-MEL-5 melanoma
[18] = test system: UACC-62 melanoma
[19] = test system: LOX IMVI melanoma
[20] = test system: SK-MEL-28 melanoma

SMILES	growth [1]	growth [2]	growth [3]	growth [4]	growth [5]	growth [6]	growth [7]	growth [8]	growth [9]	growth [10]	growth [11]	growth [12]	growth [13]	growth [14]	growth [15]	growth [16]	growth [17]	growth [18]	growth [19]	growth [20]
Cc1ccc(-c2cnc3sc(C(=O)NCCc4ccccc4)c(C)n23)cc1	99.1%	93.9%	95.5%	79.1%	99.1%	86.7%	104%	96.6%	120%	91.9%	97.9%	113%	79.3%	92.1%	95%	81.7%	99.7%	85.9%	84.4%	104%
COc1ccc(-c2cnc3ccccc3n2)cc1	106%	97.5%	103%	92.7%	108%	94.6%	98.8%	90.6%	104%	100%	99.9%	118%	72.4%	93.6%	86.3%	98%	101%	91.6%	101%	104%
COc1ccc(-c2ncnc3c2ncn3CC#CCCl)cc1	87.6%	58.3%	20.2%	70.1%	29.7%	62.9%	95.3%	92.3%	59.5%	70.1%	49.6%	93.9%	93.5%	72.5%	29.4%	57.1%	62.5%	51.2%	-31.7% (active)	86.7%
CCOC(=O)c1cn2ncnc(Oc3ccc(NC(=O)NCCN(C)C)c(Cl)c3)c2c1C	86.8%	4.33% (active)	58.9%	65.2%	55.6%	65.1%	94.6%	71.5%	-4.6% (active)	-40.6% (active)	23.2%	7.1% (active)	99.1%	82.8%	70%	68.6%	60.9%	21.7%	10.3%	37.6%
Cc1cc2nc3cc(C)c(N)cc3[n+](-c3ccccc3)c2cc1N	72.9%	32.4%	48.7%	90.3%	91.7%	24%	34.5%	50.5%	32.6%	89.5%	111%	85.3%	52.1%	23.3%	19.4%	42.5%	20.7%	53.1%	67%	80.7%
CCN1C(=O)N(CC)C2Nn3c(s/c(=C4\C(=O)Nc5ccccc54)c3=O)=NC21 (stereo not given)	10.2%	20.2%	56.5%	48.3%	-1.37% (active)	64.9%	56.6%	10.9%	67.4%	14.9%	35.9%	81.2%	19.3%	55.8%	42.8%	30.3%	41.6%	46.6%	56.9%	60%
CCOC(=O)c1c2c(n(-c3ccc(C#N)cc3)c1-c1ccccc1)C=CCC2	102%	70.7%	103%	91.6%	109%	96.8%	86.2%	114%	102%	93.5%	76.9%	68.2%	83.9%	98.4%	99.7%	70.1%	92.8%	75%	84%	102%
CCc1cccc2c1S/C(=C/c1ccc(OC)cc1)C2=O	49.5%	11.2%	51.7%	46.5%	40.1%	64.5%	62.9%	8.87% (active)	72.6%	28.3%	28.1%	84.5%	26.6%	45.2%	41.7%	33.9%	57.2%	31.2%	40.3%	59.3%
Cc1ccc(-c2nc(N3CCN(CC(=O)Nc4ccc(Cl)c(C(F)(F)F)c4)CC3)c3ccccc3n2)cc1	105%	69%	106%	90.7%	80.5%	81.6%	104%	95.9%	94.5%	95.7%	79.1%	89.8%	81.2%	98.8%	93.2%	79.1%	103%	83%	92.1%	105%
Cc1cc(=O)[nH]c(=O)n1Cc1cn(-c2c3ccccc3nc3ccccc23)nn1	15.7%	7.13% (active)	93.6%	77.3%	90.7%	90.4%	102%	98.9%	67%	97.8%	79.2%	113%	103%	87.3%	88.3%	97.3%	78.9%	85.2%	15.2%	75.6%
CCOC(=O)C1=C(N)Oc2c(sc3c(C)cccc23)C1c1ccc(OC)cc1 (stereo not given)	50.5%	10.5%	43.9%	46.3%	29.8%	51%	19.4%	15.4%	46.8%	21.7%	21.7%	84.7%	-3.57% (active)	28.8%	26.6%	28.7%	52.5%	17%	32.3%	46.5%
CCCCCCn1c(-c2ccc(C(=O)O/N=C(\N)c3ccc4c(c3)OCO4)cc2)nc(-c2ccccc2)c1-c1ccccc1	0.0183% (active)	-29.7% (active)	28.1%	26.3%	-27.2% (active)	41.1%	30.6%	-30.2% (active)	62%	56.2%	7.82% (active)	36.3%	-6.91% (active)	55.3%	8.25% (active)	23.2%	62%	48.1%	-95.1% (active)	59.1%
NCCCNc1nc2ccccc2c2c(=O)c3cccc(F)c3sc12	12.6%	-28.2% (active)	80%	6.07% (active)	52.4%	45.9%	72.8%	44.2%	93.5%	10%	9.25% (active)	-14.1% (active)	42.7%	44%	28.5%	48.5%	72.9%	75.9%	-96.8% (active)	85.1%
CC(C)OC(=O)Nc1ccc(-c2nc(-c3cccc(OCCN4CCOCC4)c3)c(-c3ccnc(Br)c3)[nH]2)cc1	63.8%	0.869% (active)	-5.36% (active)	39.3%	-42.9% (active)	52.2%	-65.2% (active)	-0.0542% (active)	33.5%	30.5%	4.55% (active)	1.53% (active)	-19.3% (active)	22.5%	17.3%	19.7%	21.7%	15.1%	3.35% (active)	0.701% (active)
CC1=C(C)C(=O)C(Nc2cccc(C(=O)OC(C)(C)C)c2)=C(Br)C1=O	109%	0% (active)	88.3%	-36.1% (active)	94.9%	93.7%	101%	94.7%	87.3%	95.1%	73.2%	118%	59.7%	84.6%	90.7%	71.7%	96%	79.2%	34.9%	101%
COc1cc2cc(Oc3ccc(NC(=O)Nc4cccc(C(F)(F)F)c4)cc3)c(C)nc2cc1OCCN1CCOCC1	33.5%	11.6%	55%	57.9%	62%	55.8%	26.7%	73.7%	31%	34.3%	27.2%	35.3%	77.8%	30.7%	28%	15.7%	6.62% (active)	50.8%	38.2%	68.8%
O=C(CCc1nnc(-c2c(Cl)cccc2Cl)o1)c1nc2ccccc2[nH]1	82.2%	2.22% (active)	79.3%	38.3%	81.5%	68.1%	59.5%	95.2%	78.6%	55.8%	81.5%	9.39% (active)	63.4%	75.1%	52.5%	53.1%	67%	42.3%	55.1%	82.7%
C#Cc1cccc(NC(=O)Nc2ccccc2NC(=O)CCl)c1	6.7% [8.25 µM] (active)	9.69% [8.25 µM] (active)	-19.1% [8.25 µM] (active)	-71.7% [8.25 µM] (active)	-81.1% [8.25 µM] (active)	-17.4% [8.25 µM] (active)	38.7% [8.25 µM]	-70.8% [8.25 µM] (active)	-12.6% [8.25 µM] (active)	-22.2% [8.25 µM] (active)	-19.8% [8.25 µM] (active)	-15.5% [8.25 µM] (active)	-83.9% [8.25 µM] (active)	19.7% [8.25 µM]	-85.2% [8.25 µM] (active)	-29% [8.25 µM] (active)	-94.8% [8.25 µM] (active)	-94.1% [8.25 µM] (active)	-94.4% [8.25 µM] (active)	-10.4% [8.25 µM] (active)
CCOC(=O)Nc1ccc(-c2nc(-c3cccc(OC)c3)c(-c3ccnc(Br)c3)[nH]2)cc1	51.9%	11.9%	40.5%	41.2%	-27% (active)	51.9%	-36.1% (active)	21.7%	56.1%	36%	5.65% (active)	25.7%	32.6%	46.1%	39%	11.2%	25.7%	21.2%	4.57% (active)	42%
O=C(CCN1C(=O)/C(=C/c2ccc(O)cc2)SC1=S)Nc1ccc(Cl)cc1	108%	89.7%	89.9%	86.3%	108%	90.9%	92.9%	96.1%	101%	100%	91.2%	108%	90.4%	89.7%	96.5%	88.1%	99.2%	83.3%	97.8%	99.2%
COc1cc(C(=O)/C=C/c2sc(Cl)nc2Cl)cc(OC)c1OC	43.5%	3.23% (active)	-35.1% (active)	31.7%	-28.9% (active)	61.5%	92.8%	-11.9% (active)	70.8%	42.3%	-57.2% (active)	25.1%	73.1%	77.6%	6.7% (active)	50.8%	88.7%	85.1%	-86.5% (active)	18.5%
C=C1C(=O)O[C@H]2[C@H]1CC/C(COC(=O)NCCOCCOCC(=O)Nc1ccc(OC)c(C(N)=O)c1O)=C\CC[C@@]1(C)O[C@@H]21	76.9%	25.6%	62.1%	52%	-9.54% (active)	81.9%	97.7%	37%	57.1%	60.4%	85.4%	37.2%	80.1%	77.8%	70.5%	51.4%	84.9%	44.4%	57.2%	47.1%
Cc1nc2cnc(N)c(C#Cc3cncc(C(=O)Nc4ccc(CN5CCN(C)CC5)c(C(F)(F)F)c4)c3)c2nc1C	8.22% (active)	7.33% (active)	-40.5% (active)	-12.3% (active)	-68.3% (active)	8% (active)	36%	-23.3% (active)	-25.8% (active)	-55.6% (active)	2.84% (active)	7.18% (active)	-5.44% (active)	48.2%	42.1%	29%	26.6%	-19.7% (active)	-88.8% (active)	-26.8% (active)
c1ccc2c(-c3nc(-c4c[nH]c5ccncc45)cs3)c[nH]c2c1	44.5%	-32% (active)	-48.8% (active)	12.7%	74.9%	68.5%	50.2%	53%	96.1%	-69.7% (active)	6% (active)	2.05% (active)	57.6%	86.5%	-14.9% (active)	46.7%	51.1%	87.1%	-76% (active)	-89.8% (active)
COc1cccc(-c2nn(-c3ccccc3)cc2-c2ccnc(N3CCOCC3)c2)c1	99.5%	73.6%	90.7%	85.1%	97.8%	88.8%	82.8%	97.9%	111%	100%	85.9%	86.7%	97.2%	99.9%	96.2%	70.2%	80.4%	71.8%	89.7%	108%
Cc1ccc2nc(NC(=O)CSc3nc(Cl)c(C#N)c(-c4ccccc4)n3)sc2c1	113%	99.7%	104%	111%	114%	111%	101%	102%	101%	97.9%	99.8%	102%	95.9%	96%	99.1%	89.5%	102%	88.3%	94.3%	103%
C[N+]1=C(/C=C/c2ccc(O)c3ncccc23)C(C)(C)c2ccccc21	85.2%	16.5%	115%	64.6%	32.5%	81.8%	72.9%	25.9%	85.3%	67.5%	25%	96.9%	30.8%	27.9%	17.1%	71.2%	1.13% (active)	39.2%	40.4%	51.5%
CCOc1cccc(NC2=C(Br)C(=O)C(C)=C(C)C2=O)c1	104%	0.431% (active)	91.4%	34.3%	113%	94.1%	101%	94.9%	68%	87.1%	98.6%	107%	56.3%	94%	97.3%	73.8%	89%	81.5%	26%	104%
O=S(=O)(Nc1ccc(-c2nc(-c3cccc(OCCN4CCOCC4)c3)c(-c3ccnc(Br)c3)[nH]2)cc1)c1ccccc1	59.5%	3.42% (active)	44%	36.8%	-15.1% (active)	41.3%	2.79% (active)	38.1%	53.1%	36.8%	8.1% (active)	2.67% (active)	6.55% (active)	48.2%	35.2%	15.9%	37.5%	28.7%	3.47% (active)	38.7%
c1ccc2c(c1)Nc1ccncc1S2	118%	112%	111%	87.8%	4.28% (active)	99.3%	101%	84.4%	108%	95.1%	99.7%	90.5%	86.3%	107%	102%	91.2%	93.3%	96.8%	85.8%	128%
